Experimental data as given in the supplement of paper PMC11732987, “Enantioselective OTUD7B fragment discovery through chemoproteomics screening and high-throughput optimisation” (Communications Chemistry, 2025).

How the values were obtained:
Assay in all cases: log2 ratio of Biotin-Ahx-Ub-VS probe labelling (fragment/DMSO); higher = less target engagement (more negative = stronger competition), active = hit call of the paper (q ≤ 0.05, log2 ratio ≤ -1)
Details in all cases: compound concentration: 200 uM; treatment time: 3 h
OTUD6B = target: T1, OTUD6B (UniProt Q8N6M0)
T1 sequence (whole entry): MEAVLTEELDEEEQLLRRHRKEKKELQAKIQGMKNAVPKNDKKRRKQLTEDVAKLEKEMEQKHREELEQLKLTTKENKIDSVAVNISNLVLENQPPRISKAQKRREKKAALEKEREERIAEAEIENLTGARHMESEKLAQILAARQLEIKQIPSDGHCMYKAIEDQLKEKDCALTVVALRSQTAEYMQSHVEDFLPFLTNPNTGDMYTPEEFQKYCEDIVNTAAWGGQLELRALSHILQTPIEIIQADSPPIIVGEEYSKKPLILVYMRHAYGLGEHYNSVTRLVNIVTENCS
Procedure, shortened: (§1)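 Fragment (200 µM) or vehicle was incubated for 3 h with triplicate HEK293T lysate samples of 495 µg, which were then treated with Biotin-Ahx-Ub-VS at 0.5 µM final for 1 h. Labelled DUBs were enriched on NeutrAvidin, digested with LysC and trypsin, and analysed by diaPASEF LC-MS/MS. Values are average log2 fragment/vehicle ratios from an unpaired t-test on global-median-normalised Spectronaut label-free quantities, using proteins with ≥2 unique peptides.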

OTUD7B = target: T2, OTUD7B (UniProt Q6GQQ9)
T2 sequence (whole entry): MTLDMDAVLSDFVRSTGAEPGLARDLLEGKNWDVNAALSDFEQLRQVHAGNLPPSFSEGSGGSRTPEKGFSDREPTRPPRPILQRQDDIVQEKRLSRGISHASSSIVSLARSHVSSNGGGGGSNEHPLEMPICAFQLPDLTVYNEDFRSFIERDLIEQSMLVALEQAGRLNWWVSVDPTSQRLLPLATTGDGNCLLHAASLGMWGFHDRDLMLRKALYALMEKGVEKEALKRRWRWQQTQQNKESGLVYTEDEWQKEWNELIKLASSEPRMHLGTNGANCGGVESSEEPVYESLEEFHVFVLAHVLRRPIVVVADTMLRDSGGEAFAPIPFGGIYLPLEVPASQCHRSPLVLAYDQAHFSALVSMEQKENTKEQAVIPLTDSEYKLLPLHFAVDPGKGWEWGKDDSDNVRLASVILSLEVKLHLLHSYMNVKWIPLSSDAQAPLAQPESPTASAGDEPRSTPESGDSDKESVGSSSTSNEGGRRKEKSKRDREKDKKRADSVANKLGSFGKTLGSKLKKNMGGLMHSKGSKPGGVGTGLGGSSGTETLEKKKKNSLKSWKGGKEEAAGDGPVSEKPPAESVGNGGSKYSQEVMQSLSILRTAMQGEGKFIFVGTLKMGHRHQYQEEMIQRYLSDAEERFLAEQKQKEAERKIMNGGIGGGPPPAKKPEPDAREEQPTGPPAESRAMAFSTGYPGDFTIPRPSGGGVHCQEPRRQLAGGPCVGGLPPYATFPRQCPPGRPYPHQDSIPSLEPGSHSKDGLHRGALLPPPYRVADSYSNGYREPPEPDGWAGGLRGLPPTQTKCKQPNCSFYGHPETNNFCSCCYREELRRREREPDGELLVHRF
Procedure, shortened: as §1

PRPF8 = PRPF8 (UniProt Q6P2Q9)
Procedure, shortened: as §1

PSMD7 = target: T3, PSMD7 (UniProt P51665)
T3 sequence (whole entry): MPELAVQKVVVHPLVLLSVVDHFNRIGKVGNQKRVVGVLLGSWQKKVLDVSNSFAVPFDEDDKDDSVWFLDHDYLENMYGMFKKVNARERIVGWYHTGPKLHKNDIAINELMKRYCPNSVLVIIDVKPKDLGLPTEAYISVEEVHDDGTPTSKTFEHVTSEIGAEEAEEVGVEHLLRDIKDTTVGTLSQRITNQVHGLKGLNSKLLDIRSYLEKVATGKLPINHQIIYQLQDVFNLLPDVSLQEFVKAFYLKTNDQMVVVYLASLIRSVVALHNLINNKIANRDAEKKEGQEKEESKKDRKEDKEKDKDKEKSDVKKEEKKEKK
Procedure, shortened: as §1

UCHL1 = UCHL1 (UniProt P09936)
Procedure, shortened: as §1

UCHL3 = target: T4, UCHL3 (UniProt P15374)
T4 sequence (whole entry): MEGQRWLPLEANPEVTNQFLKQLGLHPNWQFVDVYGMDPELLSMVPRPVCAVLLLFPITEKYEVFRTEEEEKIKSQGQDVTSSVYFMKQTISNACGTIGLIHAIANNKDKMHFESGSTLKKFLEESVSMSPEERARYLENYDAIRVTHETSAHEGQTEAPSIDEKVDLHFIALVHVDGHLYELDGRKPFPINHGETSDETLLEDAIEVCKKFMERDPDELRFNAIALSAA
Procedure, shortened: as §1

UCHL5 = target: T5, UCHL5 (UniProt Q9Y5K5)
T5 sequence (whole entry): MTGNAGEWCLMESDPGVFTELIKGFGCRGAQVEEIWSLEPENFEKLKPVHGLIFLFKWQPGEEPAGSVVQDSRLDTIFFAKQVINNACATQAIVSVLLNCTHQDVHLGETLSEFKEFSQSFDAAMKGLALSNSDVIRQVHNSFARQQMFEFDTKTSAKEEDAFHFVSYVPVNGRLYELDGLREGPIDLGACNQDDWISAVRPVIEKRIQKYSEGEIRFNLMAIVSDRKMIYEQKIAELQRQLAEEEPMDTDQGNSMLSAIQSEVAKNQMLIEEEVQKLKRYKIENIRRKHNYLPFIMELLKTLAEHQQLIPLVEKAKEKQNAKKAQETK
Procedure, shortened: as §1

USP10 = USP10 (UniProt Q14694)
Procedure, shortened: as §1

USP15 = target: T6, USP15 (UniProt Q9Y4E8)
T6 sequence (whole entry): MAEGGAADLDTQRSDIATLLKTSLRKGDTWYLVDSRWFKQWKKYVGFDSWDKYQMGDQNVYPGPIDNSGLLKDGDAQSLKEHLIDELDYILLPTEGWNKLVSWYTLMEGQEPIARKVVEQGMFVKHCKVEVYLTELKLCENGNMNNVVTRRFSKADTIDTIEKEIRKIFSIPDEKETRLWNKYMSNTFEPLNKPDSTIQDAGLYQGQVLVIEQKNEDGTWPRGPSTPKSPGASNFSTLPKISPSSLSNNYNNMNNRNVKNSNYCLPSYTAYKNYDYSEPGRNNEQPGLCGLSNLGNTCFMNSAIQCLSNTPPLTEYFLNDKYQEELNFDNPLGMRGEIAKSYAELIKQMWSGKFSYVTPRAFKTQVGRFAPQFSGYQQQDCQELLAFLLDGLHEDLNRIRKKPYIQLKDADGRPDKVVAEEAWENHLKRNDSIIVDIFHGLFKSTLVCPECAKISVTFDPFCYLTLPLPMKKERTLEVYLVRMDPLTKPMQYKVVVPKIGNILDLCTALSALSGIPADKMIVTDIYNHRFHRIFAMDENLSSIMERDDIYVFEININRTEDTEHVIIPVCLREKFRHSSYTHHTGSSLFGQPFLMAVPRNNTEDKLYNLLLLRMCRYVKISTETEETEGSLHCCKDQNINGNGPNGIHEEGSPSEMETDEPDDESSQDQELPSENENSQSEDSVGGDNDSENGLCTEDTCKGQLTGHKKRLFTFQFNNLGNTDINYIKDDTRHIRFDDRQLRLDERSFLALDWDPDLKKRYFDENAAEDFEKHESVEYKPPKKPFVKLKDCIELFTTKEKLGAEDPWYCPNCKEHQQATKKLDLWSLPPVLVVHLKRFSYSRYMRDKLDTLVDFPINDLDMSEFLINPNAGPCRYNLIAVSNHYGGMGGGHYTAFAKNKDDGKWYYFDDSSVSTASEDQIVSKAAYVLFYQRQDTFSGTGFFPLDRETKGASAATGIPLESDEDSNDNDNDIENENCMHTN
Procedure, shortened: as §1

USP16 = USP16 (UniProt Q9Y5T5)
Procedure, shortened: as §1

Measured: log2 ratio of Biotin-Ahx-Ub-VS probe labelling

Sequence of USP10 (Q14694 whole entry): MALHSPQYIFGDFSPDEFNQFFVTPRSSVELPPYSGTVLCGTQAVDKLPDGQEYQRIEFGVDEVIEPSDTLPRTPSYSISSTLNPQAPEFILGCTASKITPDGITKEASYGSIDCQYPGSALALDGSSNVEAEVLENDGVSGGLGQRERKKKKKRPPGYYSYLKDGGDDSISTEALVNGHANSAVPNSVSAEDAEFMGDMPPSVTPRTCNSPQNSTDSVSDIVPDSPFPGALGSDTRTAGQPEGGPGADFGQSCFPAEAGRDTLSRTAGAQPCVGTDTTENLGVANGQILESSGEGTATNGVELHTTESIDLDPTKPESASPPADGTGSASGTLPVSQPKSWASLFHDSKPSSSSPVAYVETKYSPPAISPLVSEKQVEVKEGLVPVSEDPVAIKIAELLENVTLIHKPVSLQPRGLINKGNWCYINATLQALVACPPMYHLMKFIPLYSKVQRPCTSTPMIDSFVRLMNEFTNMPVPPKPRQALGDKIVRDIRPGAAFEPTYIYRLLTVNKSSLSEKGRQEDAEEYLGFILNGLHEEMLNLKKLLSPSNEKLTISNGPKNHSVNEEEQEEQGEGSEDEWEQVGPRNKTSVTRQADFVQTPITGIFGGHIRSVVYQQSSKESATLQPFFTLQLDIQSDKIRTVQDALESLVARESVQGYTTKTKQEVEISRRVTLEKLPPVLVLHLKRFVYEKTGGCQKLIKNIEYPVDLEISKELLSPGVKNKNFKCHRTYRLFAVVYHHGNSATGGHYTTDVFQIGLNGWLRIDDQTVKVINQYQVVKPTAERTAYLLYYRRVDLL
Sequence of UCHL1 (P09936 whole entry, looked up): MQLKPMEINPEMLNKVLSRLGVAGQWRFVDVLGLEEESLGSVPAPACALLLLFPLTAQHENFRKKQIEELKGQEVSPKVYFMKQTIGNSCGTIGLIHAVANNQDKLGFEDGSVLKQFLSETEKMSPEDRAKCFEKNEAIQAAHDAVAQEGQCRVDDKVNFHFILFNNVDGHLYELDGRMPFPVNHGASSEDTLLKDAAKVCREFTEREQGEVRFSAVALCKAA
Sequence of USP16 (Q9Y5T5 whole entry, looked up): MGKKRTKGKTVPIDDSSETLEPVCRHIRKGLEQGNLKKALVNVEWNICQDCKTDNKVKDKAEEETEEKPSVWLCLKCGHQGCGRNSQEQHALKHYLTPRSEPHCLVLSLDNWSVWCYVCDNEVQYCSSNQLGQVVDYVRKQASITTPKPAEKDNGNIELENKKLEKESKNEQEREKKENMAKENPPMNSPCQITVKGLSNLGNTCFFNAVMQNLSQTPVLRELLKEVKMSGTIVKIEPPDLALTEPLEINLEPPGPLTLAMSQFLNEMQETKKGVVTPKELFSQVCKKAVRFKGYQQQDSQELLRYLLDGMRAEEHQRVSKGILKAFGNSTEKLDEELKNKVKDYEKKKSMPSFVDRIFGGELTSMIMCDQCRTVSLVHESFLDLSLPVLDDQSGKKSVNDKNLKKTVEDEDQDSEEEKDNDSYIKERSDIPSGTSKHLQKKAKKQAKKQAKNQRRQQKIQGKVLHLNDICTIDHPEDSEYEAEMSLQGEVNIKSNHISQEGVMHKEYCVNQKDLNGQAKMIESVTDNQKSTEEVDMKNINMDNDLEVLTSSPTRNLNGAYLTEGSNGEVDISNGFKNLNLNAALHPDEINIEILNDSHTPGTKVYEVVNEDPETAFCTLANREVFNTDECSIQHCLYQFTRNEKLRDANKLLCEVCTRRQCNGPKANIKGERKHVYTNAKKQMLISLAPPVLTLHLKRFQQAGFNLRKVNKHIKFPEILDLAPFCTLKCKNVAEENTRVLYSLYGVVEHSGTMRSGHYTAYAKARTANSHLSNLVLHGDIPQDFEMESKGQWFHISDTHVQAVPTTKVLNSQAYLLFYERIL

CC(NC(=O)CCl)c1cccc2ccccc12 (stereo not given)
active: OTUD7B -1.46 | UCHL1 -1.35 | UCHL3 -1.96
inactive: OTUD6B -0.00256 | PRPF8 -0.109 | PSMD7 0.0463 | UCHL5 -0.585 | USP10 -0.00367 | USP15 -0.21 | USP16 0.303
